PubChem BioAssay

assay: E. coli acrAB mutant growth effects, primary screen, E. coli filamentation inducers, strain DRC39, OD650, 24 h (AID 1178); settings: higher = more signal, called active from +8 up or from −8 down;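 further: growth measured as culture turbidity by optical density at 650 nm; test concentration not given here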

z-score, inactive:
Cc1ccccc1C(O)C1C=CC2C(=O)N(c3ccccc3)C(=O)C2N1Nc1ccccc1F (stereo not drawn) -0.274
C=CC[C@]1(C(=O)NCc2ccccc2)COC(c2ccc(OCCCO)cc2)=N1 0.729
C=C(/C(=C/C[C@@H](OC(C)=O)c1ccccc1OCCO)c1cc(C(=O)OC)ccc1OC)C(C)C 1.62
CCCC=C(CCC)[C@@H](NS(=O)(=O)c1ccc(Cl)cc1)c1ccccc1 -0.558

assay: E. coli acrAB mutant growth effects, primary screen, E. coli filamentation inducers, strain DRC39, OD650, 48 h (AID 1179);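 further: screen aims at cell division blockers that make cells filament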; settings: E. coli DRC39 delta-acrAB growth, higher = more signal, called active from +8 up or from −8 down

z-score, inactive:
CCCCC(O)C1C=CC2C(=O)N(C)C(=O)C2N1Nc1ccccc1 (stereo not drawn) -0.618
O=C1C2C=CC(C(O)c3cccs3)N(Nc3ccccc3)C2C(=O)N1c1ccccc1 (stereo not drawn) -0.952
COC(=O)[C@@]1(Cc2ccccc2)[C@@H]2[C@@H](CC(=O)[C@H]2CC(=O)C(=O)N(C)C)CN1C(=O)c1ccccc1 -0.0021
CC=CC(O)C1C=CC2C(=O)N(C)C(=O)C2N1NC(=O)OC(C)(C)C (stereo not drawn) -0.504
CN(C)C(=O)[C@]1(Cc2ccccc2)N=C(c2ccc(OCCCO)cc2)O[C@@H]1c1ccccc1 -0.591
C=CCC(OC(C)=O)[C@@H]1[C@@H](N(Cc2cccc3ccccc23)C(=O)c2ccc(-c3ccccc3)cc2)c2cc(OCCCO)ccc2N1C(=O)c1ccc2ccccc2n1 (stereo partly drawn) -0.174
C=CCC(OC(C)=O)[C@@H]1[C@@H](N(Cc2ccc(-c3ccccc3)cc2)C(=O)c2ccc(-c3ccccc3)cc2)c2cc(OCCCO)ccc2N1C(=O)c1ccc2ccccc2n1 (stereo partly drawn) 0.308
NC(=O)NCC#Cc1ccc2c(c1)[C@]1(C(=O)N2)[C@H](C(=O)N2CCCCCCC2)[C@H]2C(=O)O[C@H](c3ccccc3)[C@H](c3ccccc3)N2[C@@H]1c1ccc(O)cc1 -0.194
C=CCC(OC(C)=O)[C@@H]1[C@@H](N(Cc2ccc(-c3cccc(C(F)(F)F)c3)o2)C(=O)Cc2ccc(F)cc2)c2cc(OCCCO)ccc2N1C(=O)c1ccc2ccccc2c1 (stereo partly drawn) 0.369
O=C1C2C=CC(C(O)c3ccc([N+](=O)[O-])cc3)N(Nc3ccccc3)C2C(=O)N1c1ccccc1 (stereo not drawn) -0.253
O=C1c2ccccc2[C@@]2(Cc3ccccc3N(Cc3ccccc3)C2=O)[C@H](c2ccc(CO)cc2)N1Cc1ccccc1 -0.0261
CCOC(=O)C[C@H]1[C@H](OC(=O)Cc2ccc3c(c2)OCO3)[C@@H](NC(=O)c2ccccc2)c2cc(OCCCO)ccc2N1C(=O)Cc1ccc(OC)cc1 2.05
CCOC(=O)C[C@H]1[C@H](OC(=O)c2ccc(-c3ccccc3)cc2)[C@@H](NC(=O)CC(C)C)c2cc(OCCCO)ccc2N1C(=O)Cc1ccc(OC)cc1 -0.12
CC(C)CNC(=O)[C@@H]1c2ccccc2C(=O)N(C2Cc3ccccc3C2)[C@H]1c1ccc(CO)cc1 1.03
C=C(COC)C(=O)CC[C@@H](OC(C)=O)c1ccc(OCCO)cc1 -0.432
COCCOC(=O)N1C(=O)[C@@]2(c3cc(C#CC4(O)CCCCCC4)ccc31)[C@H](c1ccc(OCCO)cc1)N1[C@H](c3ccccc3)[C@H](c3ccccc3)OC(=O)[C@H]1[C@@H]2C(=O)N1CCCCCCC1 -1.8
[N-]=[N+]=NCc1ccccc1C[C@]1(C(=O)O)COC(c2ccc(OCCCO)cc2)=N1 -0.0558
N[C@@H](Cc1ccccc1)Cn1cc(C2(O)CCCCC2)nn1 -0.607
Cc1ccc(F)cc1S(=O)(=O)N[C@@H]1CCN(Cc2ccc3[nH]ccc3c2)C1 -4.18
COCCOC(=O)N1C(=O)[C@@]2(c3cc(C#CC4=CCCCC4)ccc31)[C@H](c1ccccc1OCCO)N1[C@H](c3ccccc3)[C@H](c3ccccc3)OC(=O)[C@H]1[C@@H]2C(N)=O -0.955
CC1(C)OC[C@@]23C=C(Br)[C@@H](C[C@H]12)[C@@]1(CO1)C3=O -0.457
CN1C(=O)C2C=CC(C(O)c3ccc(-c4ccccc4)s3)N(Nc3ccccc3)C2C1=O (stereo not drawn) -0.0198
C=C(COC)/C(=C/C[C@H](OC(=O)c1ccncc1)c1ccc(OCCO)cc1)c1cc(C(=O)OC)ccc1OC 0.33
COCCn1c(C(=O)N2CCCC2)cc2c1C[C@H]1CN(C(=O)c3ccccc3)[C@@](Cc3ccccc3)(C(=O)OC)[C@@H]21 -0.0447
